Only some compounds are listed: those with a hit (about 2.4% of all), similar ones and a draw of the others.
CHO-K1 Ca ag – M1 agonist counterscreen hit in parental CHO-K1 cells; Fluo-8 calcium fluorescence; scaled to maximal ATP response, vehicle zero; activation, % at 3 µM; 360,000 compounds, 0.48% hits; AID 602248; in the data active = activation above about 15%;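 also: untransfected CHO-K1 host cells lacking M1 receptor as counterscreen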
CHO-K1 Ca antag – nonselective inhibitor or artifact in parental CHO-K1 cells; ATP-induced calcium, Fluo-8 fluorescence; inhibition, % at 3 µM; 360,000 compounds, 0.6% hits;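 active = inhibition above a per-plate cutoff, the plate's mean sample inhibition plus 3 SD, cut at about 24% in these data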;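 also: 0% = DMSO plus EC80 ATP and 100% = DMSO alone without ATP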
CHO-K1 Ca PAM – nonselective activator or artifact in parental CHO-K1 calcium assay. ATP EC20, Fluo-8 calcium fluorescence; 0% at ATP EC20, 100% at ATP max. 360,000 compounds, 0.02% hits. AID 602247. activation, % at 3 µM;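 active = activation above the run cutoff, the mean activation of all test compounds plus 3 SD, cut at about 40% in these data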;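 also: peak over basal fluorescence ratio in a 140 s read after ATP addition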
CHRM1 agonist – human M1 muscarinic receptor agonism; activation, % at 3 µM; P11229; CHO-K1 hM1, Fluo-8 calcium fluorescence, agonist mode; 0% DMSO, 100% acetylcholine EC100; 360,000 compounds, 0.33% hits;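 active = activation above the run's mean compound activation plus 3 SD, cut at about 16% in these data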;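 also: peak over basal fluorescence ratio within a 140 s kinetic read after compound addition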
Target sequence (P11229 whole entry, looked up): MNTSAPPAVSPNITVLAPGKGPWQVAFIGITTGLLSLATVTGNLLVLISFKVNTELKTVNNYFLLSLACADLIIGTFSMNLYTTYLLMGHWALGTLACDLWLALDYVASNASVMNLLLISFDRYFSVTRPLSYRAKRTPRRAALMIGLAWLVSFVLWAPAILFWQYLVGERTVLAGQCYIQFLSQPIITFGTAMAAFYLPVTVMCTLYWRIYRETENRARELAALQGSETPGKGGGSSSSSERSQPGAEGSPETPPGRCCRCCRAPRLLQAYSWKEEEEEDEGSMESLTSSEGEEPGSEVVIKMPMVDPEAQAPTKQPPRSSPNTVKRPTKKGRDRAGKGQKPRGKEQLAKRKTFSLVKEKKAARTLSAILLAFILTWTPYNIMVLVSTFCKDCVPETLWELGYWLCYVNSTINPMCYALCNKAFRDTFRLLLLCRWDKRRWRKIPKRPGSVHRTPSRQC
M1 antag – human CHRM1 antagonism. CHO-K1 hM1, Fluo-8 calcium fluorescence, ACh EC80 antagonist. P11229. 360,000 compounds, 1.3% hits. inhibition, % at 3 µM;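 active = percent inhibition above its own plate's cutoff, namely the mean of that plate's compound wells plus 3 SD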;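 also: peak over basal fluorescence ratio during 140 s after agonist addition; 0% = ACh EC80 plus DMSO and 100% = DMSO alone without agonist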
M1 PAM – potentiates human M1 receptor response to acetylcholine; CHO-K1 hM1, Fluo-8 calcium fluorescence, ACh EC20; 0% = ACh EC20, 100% = maximal ACh; activation, % at 3 µM; 360,000 compounds, 0.088% hits; P11229; in the data active = activation above about 19%, passing the limit was not always enough
* = called active by the depositor.

SMILES	CHO-K1 Ca ag	CHO-K1 Ca antag	CHO-K1 Ca PAM	CHRM1 agonist	M1 antag	M1 PAM
COC(=O)c1ccn(CSc2c(F)c(F)cc(F)c2F)n1	0	-11	13	-4	-12	13
CN1CCN(C2=Cc3ccccc3Sc3cc(F)c(Cl)cc32)CC1	0	-9	6	-3	69*	-21
CCOC(=O)[C@@H]1[C@H]2COc3cc(OC)ccc3[C@H]2N2C(=O)N(c3cccc(F)c3)C(=O)[C@@]12C	-1	16	-8	0	31*	-18
CCc1nc2ccc(C(=O)N3CCN(c4ccc([N+](=O)[O-])cc4)CC3)cc2nc1CC	2	-24	11	-6	11	-14
Cc1ccc(-c2csc(NC(=O)CSC3=NCCS3)n2)cc1	0	25*	-6	-6	4	-10
Cn1nc(C(F)(F)F)c(/C=N/OC(=O)c2ccccc2Cl)c1SCc1ccccc1Cl	2	-14	20	-7	33*	-28
O=C(CC(=O)c1cccs1)c1ccncc1	0	-14	14	-3	-7	3
CC(=O)c1ccccc1Oc1cc(NN2CCCCC2)c([N+](=O)[O-])cc1[N+](=O)[O-]	0	-9	12	-11	36*	-35
CC1=CCC(C(=O)N/N=C/c2cccs2)C(c2ccc(F)cc2)C1 (stereo not drawn)	1	-14	48*	1	-9	7
S=C(NCCc1ccccn1)Nc1ccccc1Cl	0	27*	-16	-5	1	10
COc1ccc2ccccc2c1-c1sc(Nc2ccccc2)n[n+]1-c1ccc(F)cc1	16*	-9	-3	7	28	-20
CCOc1ccc(NS(=O)(=O)c2ccc(C(=O)NCC(c3ccco3)N(C)C)cc2)cc1 (stereo not drawn)	11	10	-12	9	5	-10
Cc1ccc(C)n1CCN1CCN(CC(=O)Nc2ccc(S(N)(=O)=O)cc2)CC1	0	29*	-5	-3	17	-5
CC(Oc1ccc(Cl)cc1)C(=O)NNC(=S)NC(=O)c1ccco1 (stereo not drawn)	32*	-3	6	51*	-2	-10
CN(C(=O)COC(=O)c1ccc(S(=O)(=O)N2CCCC2)cc1)c1ccccc1	4	-18	13	-6	50*	-22
COc1ccc(Cl)cc1Cn1c(C)c(C(=O)NCc2cccc([N+](=O)[O-])c2)sc1=O	2	-17	26	-11	80*	-32
c1ccc(CCNc2c3c(nc4ncnn24)CCC3)cc1	21*	-1	7	2	11	-6
COC(=O)c1ccc(C(C(=O)NCc2ccccc2)N(Cc2cccs2)C(=O)c2cnccn2)cc1 (stereo not drawn)	4	10	6	3	21*	-15
CC1CCCCN1C(=O)C(=O)c1cn(CC(=O)N2CCCCCC2)c2ccccc12 (stereo not drawn)	10	11	8	-4	14	0
O=C(c1ccc(OC2CCN(CCc3ccccc3)CC2)cc1)N1CCCC1	2	-8	11	-5	9	-10
Cc1ccc(NC(=O)C2CCN(S(=O)(=O)c3cccc4nonc34)CC2)cc1	8	-12	-1	-2	-5	-7
Cc1nn(C(C)C(=O)NCCc2ccco2)c(=O)c2nn(-c3ccccc3)c(C)c12 (stereo not drawn)	0	-13	21	-1	19	31*
O=C(COC(=O)/C=C/c1cccc(F)c1)Nc1ccc(Cl)cn1	0	-15	11	-5	-3	3
O=C(c1cc(COc2cccc(C(F)(F)F)c2)on1)N1CCC(c2ccncc2)CC1	11	19	1	-1	38*	-13
Cn1c(N)c(S(=O)(=O)N2CCN(c3ccccc3F)CC2)c(=O)n(C)c1=O	-1	11	-21	3	-10	12
SMILES	CHO-K1 Ca ag	CHO-K1 Ca antag	CHO-K1 Ca PAM	CHRM1 agonist	M1 antag	M1 PAM
CCN(CC)C(=O)CSc1nsc(SCC(=O)N(CC)CC)c1C#N	0	26*	-9	-3	15	-6
Cc1c(-n2cc(C(=O)c3cc(F)ccc3O)cc(C#N)c2=O)c(=O)n(-c2ccccc2)n1C	4	-3	18	-13	-1	2
FC(F)(F)c1nc(-c2ccncc2)ncc1-c1nnnn1-c1ccccc1	3	-8	10	-1	-3	2
CCC(=O)/C=C1/Sc2ccccc2N1CC	-1	0	16	-7	-19	1
CC(C)C(C)NC(=O)COn1nnc2ccc(S(=O)(=O)N3CCOCC3)cc21 (stereo not drawn)	1	6	-9	-1	5	0
CCCCNC(=O)C1(C)CCCCN1C(=O)c1cncc(Br)c1 (stereo not drawn)	0	6	1	-4	-7	1
CCc1nc2c(OCC3COc4ccccc4O3)cccn2c1N(C)C(=O)c1ccccc1F (stereo not drawn)	5	-18	10	-4	6	-3
CCOc1cc(/C=N/NC(=O)c2cccnc2)cc(Br)c1OCC(N)=O	0	-12	18	-2	2	5
CCOc1ccc(CCNC(=O)CSc2nnnn2C)cc1OCC	16*	1	15	-7	2	3
Cc1cc(-n2cccn2)ccc1CN1CCN(C2CCCC2)C(CCO)C1 (stereo not drawn)	0	6	-13	-4	100*	-20
COC(=O)c1ccc(CN2CCCC(CCC(=O)NCc3ccc(C)o3)C2)cc1 (stereo not drawn)	0	-10	27	53*	87*	-29
O=C(C[n+]1cc(-c2ccccc2)n2c1CCC2)N1c2ccccc2Sc2ccccc21	0	-6	18	-8	99*	-26
Cc1cc(C(=O)CSc2nc3ccccc3[nH]2)c(C)n1Cc1ccco1	15	27*	-1	1	40*	-18
Oc1ccc(C[C@H]2CN([C@@H](Cc3ccc(O)cc3)CN3CCC[C@@H]3CN3C(=S)NC[C@@H]3Cc3ccccc3)C(=S)N2CCc2ccccc2)cc1	0	34*	0	-1	11	4
COC(=O)C1CCN(C(=O)COC(=O)/C=C/c2ccc(O)c(OC)c2)CC1	0	20	-18	6	25	-13
CCO[C@H]1OC(C(=O)NCc2ccccc2)=C[C@@H](c2ccc(C(F)(F)F)cc2)[C@@H]1CCCO	1	4	-3	-3	-3	3
CCN(CC)CCOC(=O)C12CC3CC(CC(C3)C1)C2	1	-8	8	-5	41*	-21

Screens as filed in PubChem BioAssay.
